Measurements: the supplement of paper PMC10646978
± gives the standard deviation.

system: RAW-Dual (murine macrophage reporter line); test: NF-kB reporter (SEAP) activity fold change vs agonist alone; higher = enhanced NF-kB activity; details: modulator concentration 10 µM; agonist: MPLA […]
Summary of the method: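 RAW-Dual murine macrophage reporter cells were seeded at 50 000 per well in 384-well plates and pre-incubated 1 hour at 37 °C with compound pin-transferred to 10 μM final. After 1 hour, a PRR agonist was added and cells incubated overnight. Supernatant NF-κB (SEAP, QUANTI-Blue, 620 nm absorbance) and IRF (Lucia luciferase, QUANTI-Luc, luminescence) signals were divided by the mean agonist-only control on the same plate to give fold change. Two replicate plates were averaged, with errors by propagation.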

Row | SMILES | NF-kB reporter
1 | Cc1ccc(S(=O)(=O)N2CCN(C(C)C)CC2)cc1 | 1.01 ± 0.043
2 | CCN1C(=O)C(=Cc2nc3ccccc3c(=O)n2-c2ccc(C)cc2)c2ccccc21 | 0.994 ± 0.077
3 | O=S(=O)(Nc1nc2ccccc2nc1Nc1ccc2c(c1)OCCO2)c1cccs1 | 1.13 ± 0.1
4 | O=C1CC(c2ccc(O)cc2)Oc2cc(O)cc(O)c21 (centres undefined) | 1.21 ± 0.077
5 | C=CCc1ccc(OCCCOc2ccccc2C(C)=O)c(OC)c1 | 1.19 ± 0.049
6 | CCNc1nc(S)nc(NC(C)C)n1 | 1.02 ± 0.024
7 | Cl.O[C@@H](CNC[C@H](O)[C@H]1CCc2cc(F)ccc2O1)[C@@H]1CCc2cc(F)ccc2O1 | 0.982 ± 0.028
8 | CNc1nc(Nc2ccc(C)c(C)c2)c2nccnc2n1 | 1.09 ± 0.09
9 | O=C(NCCOc1cccc2cccnc12)c1c(F)cccc1F | 0.859 ± 0.049
10 | CCNC(=O)c1ccc(CN2CCc3ccccc3C2)cc1 | 0.958 ± 0.059
11 | Cc1ccc(N2CC(C(=O)NCC3CCCO3)CC2=O)cc1 (centres undefined) | 1.03 ± 0.037
12 | Cc1cc(Cl)ccc1OCCCC(=O)NO | 1.19 ± 0.028
13 | Cc1ccc(/C(=C\CN2CCCC2)c2ccccn2)cc1.Cl.O | 1.05 ± 0.073
14 | Cc1cc(C)c(NC(=O)c2ccc(Oc3nccs3)cc2)c(C)c1 | 1.22 ± 0.18
15 | O=C1OC(CNS(=O)(=O)c2ccccc2Cl)CN1c1ccc(Cl)c(Cl)c1 (centres undefined) | 0.926 ± 0.058
16 | Cc1nc2ccc(CN(C)c3ccc(C(=O)N[C@@H](CCC(=O)O)C(=O)O)s3)cc2c(=O)[nH]1 | 1.18 ± 0.1
17 | CN(C)CCCN1c2ccccc2Sc2ccc(Cl)cc21 [Prestw-64] | 1.94 ± 0.12
18 | CS(=O)(=O)N(CC(=O)Nc1ccccc1Br)c1ccc(Cl)c(C(F)(F)F)c1 | 0.77 ± 0.072
19 | O=C(OCCO)c1cc(Cl)c(C(=O)OCCO)cc1Cl | 0.936 ± 0.079
